# Laboratory results reported in PubChem BioAssay (NCI).
# Compounds without any hit were thinned out: in the full panel of roughly 83,000, 20% have a hit.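 For each line, cells grew in 96-well plates with the test compound present at a single concentration for 48 hours.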 A number with no mark means an inactive call. The source made the active and inactive calls.
# System: RPMI-8226 leukemia
# Assay: NCI-60 one-dose screen, 48 h (100 = growth as untreated, 0 = no growth, -100 = all killed)
# Conditions: 10 µM unless noted
# Procedure: Growth inhibition of the RPMI-8226 human tumor cell line is measured as a screen for anti-cancer activity. Cells are grown in 96 well plates and exposed to the test compound for 48 hours. Compounds are tested at a single concentration, which is 10^-5 M for most compounds. The reported endpoint is percent growth (GI% or GIPRCNT), where numbers from 0 - 100% represent growth inhibition, and numbers from -100% - 0 represent cell death. For example, a value of 40 represents 60% growth inhibition. A value of 0 means no net growth occurred over the course of the experiment. A value of -40 indicates 40% of cells at the beginning of the experiment died by the end of the experiment. A value of -100 means all cells are dead at the end of the experiment.
# NCI-60 Human Tumor Cell Lines Screen was performed using the standard one-dose NCI protocol, which is described in more detail at https://dtp.cancer.gov/discovery_development/nci-60/default.htm.
# Compounds with GIPRCNT values below 10 were considered active. Activity score was based on GIPRCNT using the following formula: […]
# Score is 0 for GIPRCNT values of 100 or above, 50 for GIPRCNT values of 0, and 100 for GIPRCNT values of -100.
row,Compound,growth
1,c1cc(OCCN2CCCCCC2)ccc1CNc1ccc2nc(CCC3CCCCC3)[nH]c2c1,4.27% (active)
2,CCCCCc1ccc(S(=O)(=O)Nc2ccc3nc(N)oc3c2)cc1,38.4%
3,O=C(/C=C/c1ccco1)Nc1ncc(Cc2cc(Cl)ccc2Cl)s1,23%
4,ClCCn1cnc2c(SCc3ccccc3)ncnc21,50.9%
5,COc1cc(-c2ccc(-c3ccc(C(=N)N)cc3)s2)cc(OC)c1OC,-22.6% (active)
6,COc1ccc(C/C(C)=C(\c2ccc(Cl)cc2)c2ccc(OCCCN(C)C)cc2)cc1,-2.97% (active)
7,COc1ccc(C/C(C)=C(\c2ccc(Cl)cc2)c2ccc(OCCN3CCCC3)cc2)cc1,13.9%
8,COc1ccc2c(c1)CC[C@@H]1[C@@H]2CC[C@]2(C)c3c(cc(C#N)c4c3sc3ccccc34)C[C@@H]12,95.8%
9,Cc1ccc(Cc2cnc(NC(=O)/C=C/c3ccc(C)o3)s2)cc1,26.8%
10,O=C(O)c1cn(C2CC2)c2cc(N3CCN(C(=O)N4CCOCC4)CC3)c(F)cc2c1=O,108%
11,COc1ccc(C(O)c2cc3c(N)c(C(=O)Nc4cccc5ccccc45)sc3nc2C)cc1 (stereo not given),18.3%
12,CNCC[C@H](Oc1cccc2ccccc12)c1cccs1,94.7%
13,Cc1ccc2c(/C=C/C(=O)c3cc(CN4CCOCC4)c(O)c4nc(C)ccc34)cc(CN3CCOCC3)c(O)c2n1,2.37% (active)
14,O=C(/C=C/C12c3ccccc3C(c3ccccc31)C1C(=O)NC(=O)C12)c1ccco1 (stereo not given),-7.21% (active)
15,C#CCOc1cccc(Nc2ncnc3cc(NC(=O)CCl)ccc23)c1,-43.9% (active)
16,N#Cc1ccc(/C=C/c2cn(-c3ccccc3)nc2-c2cccc([N+](=O)[O-])c2)cc1,74.8%
17,CCOC(=O)c1nnn(Cc2cc(=O)oc3ccc(O)cc23)c1C,96.7%
18,CCOC(=O)C1=C(CC(O)c2ccc(OC)cc2OC)NC(=O)NC1c1ccccc1 (stereo not given),99.2%
19,COC(=O)c1sccc1-c1cc(O)c(C(=O)Nc2ccccc2)s1,93.4%
20,CCN(CC)CCOc1ccc(Nc2ncc3cc(-c4c(Cl)cccc4Cl)c(=O)n(CCOC)c3n2)cc1,2.23% (active)

row,Compound,growth
1,O=CCCCOCc1ccccc1,100%
2,CCN1C(=O)N(CC)C2C1NN=c1s/c(=C\c3ccc(OC)cc3)c(=O)n12 (stereo not given),20.6%
3,Cn1cc(-c2csc(-c3cn(CCCN4CCOCC4)c4ccc(F)cc34)n2)c2cccnc21,34.8%
4,COC(=O)c1nc(-c2ccccc2)oc1S(=O)(=O)N1CCCC(C)C1 (stereo not given),51%
5,Cc1ncc(C(=O)Nc2ccc(CN3CCN(C)CC3)c(C(F)(F)F)c2)cc1C#Cc1cnc(N)c2ccc(C#N)cc12,7.42% (active)
6,C=C(C)[C@@H]1CC[C@]2(COC3CCCCO3)CC[C@]3(C)[C@H](CC[C@@H]4[C@@]5(C)C=C(C=O)C(=O)C(C)(C)[C@@H]5CC[C@]43C)[C@@H]12 (stereo not given in full),-6.13% (active)
7,C(=C(\C1=NCCN1)n1ccc2ccccc21)/c1ccccc1,100%
8,CCOC(=O)c1cnn(CC(C)O)c1NC(=O)NCc1cccc(F)c1 (stereo not given),90.3%
9,Cc1ccc(S(=O)(=O)c2nc(-c3ccccc3)oc2SCC(N)=O)cc1,96.8%
10,CCN(CC)CCCC(Cc1ccccc1)Nc1c2ccc(Cl)cc2nc2ccc(OC)cc12 (stereo not given),-6.17% (active)
11,CCOc1ncc([N+](=O)[O-])c(OCC)n1,84.8%
12,Cc1sc2nc(NCCN)[nH]c(=O)c2c1C,110%
13,CCCCn1c(NC(C)=O)c(S(=O)(=O)c2ccccc2)c2nc3ccccc3nc21,107%
14,CC1(C)CC[C@]23CC[C@]4(C)[C@H](CC[C@@H]5[C@@]6(C)C/C(=C/O)C(=O)C(C)(C)[C@@H]6CC[C@]54C)[C@H]2[C@H]1OC3,100%
15,O=C(NN1C(=O)CSC1c1cccc([N+](=O)[O-])c1)c1ccc(NC(=O)c2ccccn2)cc1 (stereo not given),103%
16,COC(=O)c1c(C)nc(C)c2c1C(=O)C=C(NCc1ccccc1)C2=O,88.4%
17,COc1ccc2[nH]cc(-c3nonc3-c3c[nH]c4ccc(Br)cc34)c2c1,52.7%
18,CCN(CC)CCOc1ccc(C(=O)/C=C\c2ccc(Cl)cc2Cl)cc1,-23.9% (active)
19,c1ccc(-c2c(-c3ccccc3)[n+](Cc3ccc4ccccc4c3)cn2Cc2ccc3ccccc3c2)cc1,-54.9% (active)
20,COc1ccc2c(O)c(/C=C3\N=Nc4ncccc43)oc2c1C[C@@H]1CCNC[C@H]1F,-4.16% (active)
